Source: PubChem BioAssay
Calls of active or inactive are those of the source.

Assays:
[1] = test system: Plasmodium falciparum Sir2 (PF13_0152, Sir2A); experiment: Plasmodium falciparum Sir2A binding compounds – biochemical, small-molecule microarray, 635 nm fluorescence, primary screen (AID 1098); conditions: fluorescence 635 nm, higher = more signal;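 also: score merges spot fluorescence intensity with its signal-to-noise ratio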
[2] = probe aDKK1 binding to arrayed compounds – biochemical, biotinylated probe, 635/667 nm fluorescence, primary screen (AID 1099); conditions: small-molecule microarray, higher = more signal;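 also: score merges 667nm spot fluorescence with signal to noise across triplicate slides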
[3] = probe aCHRDL2 binding to arrayed compounds – biochemical, biotinylated probe, 635/667 nm fluorescence, primary screen (AID 1100); conditions: small-molecule microarray, higher = more signal
[4] = change in splice reporter luminescence, either direction, cell-based, HEK293, spliceosome inhibition project, primary screen (AID 1101); conditions: HEK293 splicing luciferase reporter, 24 h, higher = more signal, called active from +8 up or from −8 down;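 also: HEK293 cells carrying a splicing-competent luciferase reporter gene; test concentration not given here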
[5] = target: Fibroblast growth factor 10 (Homo sapiens) (UniProt O15520); experiment: compounds binding fibroblast growth factor 10 – biochemical, small-molecule microarray, 635 nm fluorescence, primary screen (AID 1102); conditions: FGF10 binding, fluorescence 635 nm, higher = more signal
Fibroblast growth factor 10 (Homo sapiens), sequence (O15520 whole entry, looked up): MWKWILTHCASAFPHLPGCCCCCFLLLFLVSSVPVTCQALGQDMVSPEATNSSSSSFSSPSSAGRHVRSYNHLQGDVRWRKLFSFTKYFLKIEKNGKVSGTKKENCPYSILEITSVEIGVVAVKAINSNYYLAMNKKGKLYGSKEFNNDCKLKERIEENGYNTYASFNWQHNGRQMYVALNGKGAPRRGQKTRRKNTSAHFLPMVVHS

[6] = test system: glycogen synthase kinase-3 (GSK3A per assay name; protocol says GSK3B); experiment: compounds binding glycogen synthase kinase-3 – biochemical, small-molecule microarray, 635 nm fluorescence, GSK3A, primary screen (AID 1103); conditions: fluorescence 635 nm, higher = more signal; also: the record names both GSK3A and GSK3B
[7] = target: Epidermal growth factor receptor (Homo sapiens) (UniProt P00533); experiment: compounds binding epidermal growth factor receptor – biochemical, small-molecule microarray, 635 nm fluorescence, primary screen (AID 1104); conditions: EGFR binding, higher = more signal;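 also: score merges 667 nm emission intensity with spot signal to noise over triplicate slides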
Epidermal growth factor receptor (Homo sapiens), sequence (P00533 whole entry, looked up): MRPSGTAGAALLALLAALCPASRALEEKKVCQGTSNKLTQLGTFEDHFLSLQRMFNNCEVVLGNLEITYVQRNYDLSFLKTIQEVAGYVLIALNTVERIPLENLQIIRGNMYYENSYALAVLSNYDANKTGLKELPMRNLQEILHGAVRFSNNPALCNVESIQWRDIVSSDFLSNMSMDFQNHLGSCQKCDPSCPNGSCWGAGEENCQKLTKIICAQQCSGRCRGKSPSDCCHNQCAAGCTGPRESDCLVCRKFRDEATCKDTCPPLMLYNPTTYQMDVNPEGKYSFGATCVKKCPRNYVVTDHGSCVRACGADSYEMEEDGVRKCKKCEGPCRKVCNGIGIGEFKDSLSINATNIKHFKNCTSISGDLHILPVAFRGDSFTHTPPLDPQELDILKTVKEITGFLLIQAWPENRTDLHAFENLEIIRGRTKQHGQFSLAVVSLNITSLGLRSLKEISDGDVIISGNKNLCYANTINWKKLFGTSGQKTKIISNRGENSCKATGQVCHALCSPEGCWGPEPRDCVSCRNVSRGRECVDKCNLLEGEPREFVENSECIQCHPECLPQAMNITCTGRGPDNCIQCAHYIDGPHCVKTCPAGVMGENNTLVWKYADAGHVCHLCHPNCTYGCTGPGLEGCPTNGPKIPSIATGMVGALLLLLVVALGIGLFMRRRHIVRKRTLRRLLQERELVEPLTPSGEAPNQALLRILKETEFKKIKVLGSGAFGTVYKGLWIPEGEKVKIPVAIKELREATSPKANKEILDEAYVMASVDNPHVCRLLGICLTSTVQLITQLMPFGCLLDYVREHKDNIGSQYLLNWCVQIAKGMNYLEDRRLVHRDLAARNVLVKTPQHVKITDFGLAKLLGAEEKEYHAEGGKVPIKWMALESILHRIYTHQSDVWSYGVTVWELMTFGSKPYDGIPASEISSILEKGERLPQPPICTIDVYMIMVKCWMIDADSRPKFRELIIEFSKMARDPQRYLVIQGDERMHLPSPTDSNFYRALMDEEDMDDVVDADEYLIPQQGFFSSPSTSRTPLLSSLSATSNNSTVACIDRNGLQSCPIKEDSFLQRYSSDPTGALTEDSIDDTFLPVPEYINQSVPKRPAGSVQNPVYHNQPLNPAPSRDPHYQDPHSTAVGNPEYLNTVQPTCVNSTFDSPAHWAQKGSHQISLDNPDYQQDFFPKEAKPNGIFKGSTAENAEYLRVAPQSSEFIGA

[8] = target: Follistatin-related protein 3 (Homo sapiens) (UniProt O95633); experiment: compounds binding follistatin-related protein 3 – biochemical, small-molecule microarray, 635 nm fluorescence, primary screen (AID 1105); conditions: FSTL3 binding, higher = more signal;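 also: score merges emission near 667 nm and signal to noise per printed spot across three slides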
Follistatin-related protein 3 (Homo sapiens), sequence (O95633 whole entry, looked up): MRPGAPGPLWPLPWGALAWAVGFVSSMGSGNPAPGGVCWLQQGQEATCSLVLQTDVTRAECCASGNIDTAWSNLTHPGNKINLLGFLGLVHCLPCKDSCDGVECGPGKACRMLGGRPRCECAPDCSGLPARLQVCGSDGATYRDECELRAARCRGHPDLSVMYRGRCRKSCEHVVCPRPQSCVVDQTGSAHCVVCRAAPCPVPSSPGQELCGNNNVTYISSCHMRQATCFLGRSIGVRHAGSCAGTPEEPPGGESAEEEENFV

[9] = target: Dickkopf-related protein 1 (Homo sapiens) (UniProt O94907); experiment: small molecules binding DKK1 protein – biochemical, small-molecule microarray, 635 nm fluorescence scan, primary screen (AID 1106); conditions: higher = more signal;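 also: score merges emission near 667 nm with signal to noise over three replicate slides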
Dickkopf-related protein 1 (Homo sapiens), sequence (O94907 whole entry, looked up): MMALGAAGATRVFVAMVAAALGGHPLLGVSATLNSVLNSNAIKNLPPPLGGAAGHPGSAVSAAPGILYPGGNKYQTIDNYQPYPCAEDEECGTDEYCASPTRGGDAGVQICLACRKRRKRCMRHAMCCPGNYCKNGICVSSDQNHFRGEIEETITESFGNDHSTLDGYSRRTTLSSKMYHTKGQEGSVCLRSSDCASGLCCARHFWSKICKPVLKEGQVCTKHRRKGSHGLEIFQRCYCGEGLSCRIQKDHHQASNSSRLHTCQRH

[10] = test system: Inhibin beta A chain (activin A); experiment: small molecules binding activin A – biochemical, small-molecule microarray, 635 nm fluorescence scan, primary screen (AID 1107); conditions: INHBA, higher = more signal;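 also: mouse activin A protein probed at 4.33 µg/mL on printed slides; score merges bound-protein fluorescence near 667 nm with spot signal-to-noise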
[11] = test system: Human papillomavirus type 1a protein E7 (residues 44-93); experiment: small molecules binding HPV E7 44-93 – biochemical, small-molecule microarray, residues 44-93, 635 nm fluorescence, primary screen (AID 1108); conditions: fluorescence 635 nm, higher = more signal;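 also: E7 fragment applied at 1 µg/mL in TBST for 1 h at 4 C; score combines spot fluorescence with its signal to noise ratio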
[12] = hepatitis C replication reporter changes, two-sided – Huh7 cells, luciferase reporter, HCV replication inhibitor project, primary screen (AID 1109); conditions: Huh7 HCV replicon luciferase reporter, 48 h; higher = more signal;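 also: huh7 hepatoma cells harbouring a luciferase neomycin HCV replicon reporter; luciferase luminescence as measure of HCV replicon replication; test concentration not given here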
[13] = target: Left-right determination factor 2 (Homo sapiens) (UniProt O00292); experiment: small molecules binding LEFTY2 protein – biochemical, small-molecule microarray, 635 nm fluorescence scan, primary screen (AID 1110); conditions: higher = more signal
Left-right determination factor 2 (Homo sapiens), sequence (O00292 whole entry, looked up): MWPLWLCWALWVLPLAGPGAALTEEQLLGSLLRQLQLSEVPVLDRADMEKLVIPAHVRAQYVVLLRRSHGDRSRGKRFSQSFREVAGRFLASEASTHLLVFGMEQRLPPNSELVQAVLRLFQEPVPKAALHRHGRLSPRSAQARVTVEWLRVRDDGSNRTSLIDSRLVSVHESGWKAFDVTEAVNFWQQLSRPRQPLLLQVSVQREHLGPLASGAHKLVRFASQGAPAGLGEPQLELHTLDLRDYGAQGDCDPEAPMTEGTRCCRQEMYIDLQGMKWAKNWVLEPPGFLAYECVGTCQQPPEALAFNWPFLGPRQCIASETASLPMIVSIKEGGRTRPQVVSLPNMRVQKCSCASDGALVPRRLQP

[14] = target: Calmodulin-1 (Homo sapiens) (UniProt P0DP23); experiment: small molecules binding calmodulin-1 with EGTA – biochemical, small-molecule microarray, Cy5-labelled CALM1, profiling panel (AID 1111); conditions: Cy5-CALM1 binding fluorescence, higher = more signal;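 also: labelled calmodulin applied in Tris saline Tween buffer holding calcium plus EGTA and DTT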
[15] = target: Calmodulin-1 (Homo sapiens) (UniProt P0DP23); experiment: small molecules binding Ca-loaded calmodulin-1 – biochemical, small-molecule microarray, Cy5-labelled CALM1, plus calcium, artefact control for SMM control-protein annotation, profiling panel (AID 1112); conditions: Cy5-CALM1 binding fluorescence, higher = more signal;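 also: score merges spot fluorescence with signal to noise from triplicate slides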
[16] = probe aWnt5a binding to arrayed compounds – biochemical, biotinylated probe, 635/667 nm fluorescence, primary screen (AID 1113); conditions: small-molecule microarray, higher = more signal;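 also: score merges 667 nm fluorescence intensity with signal-to-noise per printed feature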
[17] = probe aShh binding to arrayed compounds – biochemical, biotinylated probe, 635/667 nm fluorescence, primary screen (AID 1114); conditions: small-molecule microarray, higher = more signal;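 also: probe is biotin-labelled aShh protein from a stem cell growth factor screen; measures binding of labelled protein to compounds printed on the slide; score merges feature fluorescence at 667 nm with signal-to-noise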
[18] = probe aNog binding to arrayed compounds – biochemical, biotinylated probe, 635/667 nm fluorescence, primary screen (AID 1115); conditions: small-molecule microarray, higher = more signal;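 also: probe is biotinylated aNog protein used at 0.15 µg/mL for 1 h at 4 C; z-score combines 667 nm fluorescence of each spot with its signal to noise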
[19] = target: Torsin-1A-interacting protein 1 (Homo sapiens) (UniProt Q5JTV8); experiment: compound microarray binding of lysate hLAP1 – cell lysate, small-molecule microarray, COS7 lysate, 635/667 nm fluorescence, primary screen (AID 1116); conditions: 635 nm fluorescence, higher = more signal
Torsin-1A-interacting protein 1 (Homo sapiens), sequence (Q5JTV8 whole entry, looked up): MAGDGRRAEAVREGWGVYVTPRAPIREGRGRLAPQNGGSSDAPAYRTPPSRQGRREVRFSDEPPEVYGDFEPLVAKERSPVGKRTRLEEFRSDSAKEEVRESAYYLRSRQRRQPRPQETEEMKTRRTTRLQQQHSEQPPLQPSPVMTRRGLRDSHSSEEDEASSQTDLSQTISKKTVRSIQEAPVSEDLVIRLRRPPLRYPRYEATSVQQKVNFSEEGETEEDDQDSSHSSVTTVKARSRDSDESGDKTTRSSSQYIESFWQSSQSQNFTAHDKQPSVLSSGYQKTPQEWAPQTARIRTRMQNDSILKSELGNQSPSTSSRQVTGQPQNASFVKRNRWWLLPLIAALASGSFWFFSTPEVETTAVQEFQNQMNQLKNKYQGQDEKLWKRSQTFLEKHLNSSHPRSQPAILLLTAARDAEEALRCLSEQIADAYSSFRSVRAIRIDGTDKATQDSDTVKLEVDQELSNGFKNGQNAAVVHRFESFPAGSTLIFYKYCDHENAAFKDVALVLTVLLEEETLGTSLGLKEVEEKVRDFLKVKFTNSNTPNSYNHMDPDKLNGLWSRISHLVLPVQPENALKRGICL

[20] = target: Alpha-bungarotoxin (Bungarus multicinctus) (UniProt P60615); experiment: compounds binding labelled alpha-BTX control protein – biochemical, small-molecule microarray, Alexa647 label, 635/667 nm fluorescence, artefact control for SMM control protein annotation, profiling panel (AID 1117); conditions: alpha-BTX-A647 binding fluorescence, higher = more signal
Alpha-bungarotoxin (Bungarus multicinctus), sequence (P60615 whole entry, looked up): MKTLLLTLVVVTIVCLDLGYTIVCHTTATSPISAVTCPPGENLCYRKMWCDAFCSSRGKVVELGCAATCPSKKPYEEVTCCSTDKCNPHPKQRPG

Compound	composite z-score [1]	composite z-score [2]	composite z-score [3]	z-score [4]	composite z-score [5]	composite z-score [6]	composite z-score [7]	composite z-score [8]	composite z-score [9]	composite z-score [10]	composite z-score [11]	z-score [12]	composite z-score [13]	composite z-score [14]	composite z-score [15]	composite z-score [16]	composite z-score [17]	composite z-score [18]	composite z-score [19]	composite z-score [20]
COCCOC(=O)N1C(=O)[C@@]2(c3cc(C#CCC(C(=O)OC)C(=O)OC)ccc31)[C@H](c1ccc(OCCO)cc1)N1[C@H](c3ccccc3)[C@H](c3ccccc3)OC(=O)[C@H]1[C@@H]2C(=O)N1CCN(c2ncccn2)CC1	1.36	0.0926	0.233	-0.0387 (inactive)	0.994	1.07	0.517	1.45	0.637	0.109	1.17	-1.46	0.603	1.41	0.377	-0.0236	0.184	0.363	1.33	1.85
CN1C(=O)[C@@]2(CCS(=O)(=O)c3ccccc3)N=C(c3ccc(OCCCO)cc3)O[C@H]2c2ccccc21	1.12	0.0859	0.861	-1.06 (inactive)	0.939	1.32	0.364	1.05	0.172	0.615	1.48	-1.55	-0.0486	2.46	-0.865	-0.176	-0.367	-0.321	1.72	1.32
C#CCNC(=O)[C@H](Cc1ccccc1)NC(=O)[C@@H](N=[N+]=[N-])C(C)C	0.435	-0.218	-0.503	0.177 (inactive)	0.18	0.596	0.398	0.335	0.654	0.554	0.902	0.965	0.69	0.222	-0.217	-0.117	-0.262	0.221	0.455	0.96
O=C(O)[C@]1(Cc2ccccc2)N=C(c2ccc(OCCCO)cc2)O[C@@H]1c1ccccc1	0.122	0.568	0.926	0.771 (inactive)	-0.74	-1.23	-0.856	-1.07	-1.16	0.848	-0.218	0.398	-0.539	-0.201	0.206	-0.128	0.0893	0.306	-0.499	-0.905
COc1ccc([Si](C)(C)[C@@H]2[C@@H](CCO)O[C@]3(C(=O)N(Cc4cccc(N5C(=O)c6ccccc6Oc6ccccc65)c4)c4ccccc43)[C@H]2C)cc1	0.307	0.0163	0.444	-1.19 (inactive)	-0.502	-0.735	-0.717	-0.491	-0.812	0.233	0.405	-4.56	-0.704	0.949	0.646	-0.208	-0.221	-0.0641	0.0437	-0.115
CC=CC(O)C1C=CC2C(=O)N(c3ccccc3)C(=O)C2N1Nc1ccccc1 (stereo not given)	1.37	0.864	0.882	-0.0227 (inactive)	1.11	1.29	0.247	1.36	0.239	0.871	1.19	0.527	0.215	0.667	0.362	0.136	0.304	1.16	1.1	1.89
C[C@H]1ON(c2ccc(C(=O)OC(C)(C)C)cc2)[C@@H](c2ccc(O)cc2)[C@@H]1C(=O)N1C(=O)OC[C@@H]1c1ccccc1	1.12	-0.0999	-0.232	0.242 (inactive)	0.994	1.28	0.554	1.16	0.624	-0.0428	0.644	-3.09	0.465	0.403	-0.32	-0.0977	-0.341	-0.383	0.165	0.413
O=C1c2ccccc2[C@](Cc2ccccc2I)(C(=O)NCc2ccccc2)[C@H](c2ccc(CO)cc2)N1C1CCCCC1	0.851	0.969	0.357	-0.216 (inactive)	1.37	1.08	0.228	1.08	0.837	0.958	1.4	-1.93	0.835	1.28	1.08	-0.0691	0.217	0.347	0.616	0.705
CO[C@H]1O[C@H](CO)[C@@H](OC(=O)Nc2ccc(C(F)(F)F)cc2)[C@H](OC(=O)Nc2ccc3c(c2)OCO3)[C@H]1OC(=O)Nc1ccc2c(c1)OCO2	1.5	0.517	0.63	-0.412 (inactive)	0.844	1.28	-0.279	0.871	0.214	0.483	1.33	-2.79	0.0746	1.84	-0.367	0.0438	0.0437	0.925	2	0.648
COC(=O)[C@]1(CCS(=O)(=O)c2ccccc2)N=C(c2ccc(OCCCO)cc2)O[C@@H]1c1ccccc1CN=[N+]=[N-]	1.24	0.366	0.763	1.08 (inactive)	0.63	1.28	0.231	0.702	0.0636	0.681	1.41	-2.98	0.0011	0.631	-0.48	0.0785	-0.0035	1.02	0.879	0.969
C=C(CCCC)/C(=C/C[C@@H](OC(=O)c1ccncc1)c1cccc(OCCO)c1)c1cnc2ccccc2c1	0.148	0.11	0.563	-0.562 (inactive)	1.52	0.667	1.27	1.56	0.895	1.67	1.3	-1.96	0.742	0.185	-0.472	0.0037	-0.0035	-0.103	1.49	2.58
